Source: PubChem BioAssay
Only some compounds are listed: those with a hit (about 12% of all), similar ones and a draw of the others.
G9a block: qHTS Assay for Inhibitors of Histone Lysine Methyltransferase G9a | Histone-lysine N-methyltransferase EHMT2 (Homo sapiens), Q96KQ7 | G9a H3K9 monomethylation, AlphaScreen, 2 h | Potency, µM (top dose mostly 102 µM), for inactives: at the top dose activity, negative = inhibition, most hits filed as inhibitors | actives 8.8% (n = 350,000); also: % is scaled to controls: 0 for no effect and ±100 for the full control effect; nearly all actives have a fitted effect of over 75% in size
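Signal arises when biotinylated H3K9 peptide, once monomethylated, bridges streptavidin donor and antibody-captured acceptor beads. Enzyme at 20 nM was preincubated 15 min with test compounds; peptide 500 nM and SAM 20 uM then reacted for 2 h.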
Sfp PPTase inh: qHTS Assay for Inhibitors of Bacillus subtilis Sfp phosphopantetheinyl transferase (PPTase); Biochemical Sfp PPTase activity, qHTS; actives 3.5% (n = 310,000); AID 1490, 2009; Potency, µM, inactives show largest response in the series, negative = inhibition, hits mostly inhibitors; 4'-phosphopantetheinyl transferase ffp (Bacillus subtilis), Q9F4F7;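 also: the enzyme is Sfp with the accession as filed and its product quenches rhodamine fluorescence; 0% = enzyme reaction without inhibitor and -100% = no enzyme wells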
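Sfp 15 nM + cpd, 15 min RT; start w/ rhodamine-CoA 5 uM, BHQ-2-YbbR 12.5 uM (final); 50 mM Hepes pH 7.6, 10 mM MgCl2, 0.01% NP-40, 0.01% BSA; read 525/598 nm at 0 and 30 min.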
JMJD2A Tudor: qHTS Assay for Inhibitors of JMJD2A-Tudor Domain; AID 504339, 2011; AlphaScreen JMJD2A-Tudor / H3K4me3 peptide binding; actives 4.4% (n = 390,000); Potency, µM (series often up to 114 µM), inactives show at the top dose activity change, negative = inhibition, most hits filed as inhibitors; also: % is scaled to controls: 0 for no effect and ±100 for the full control effect; nearly all actives have a fitted effect of over 50% in size
HP1b chromo inh: HTS for Inhibitors of HP1-beta Chromodomain Interactions with Methylated Histone Tails. actives 0.56% (n = 390,000). AlphaScreen HP1-beta / biotin-H3K9me3 peptide binding. Potency, µM (top dose mostly 114 µM), for the others: at the top dose activity change, negative = inhibition, actives largely listed as inhibitors. Chromobox protein homolog 1 (Homo sapiens), P83916. AID 540317, 2011; also: nearly all actives have a fitted effect of over 70% in size
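Compound inhibition of the preformed complex between 50 nM HP1-beta and 50 nM biotinylated H3K9me3 peptide was read by AlphaScreen. Buffer was PBS pH 7.4 with 0.01% Tween-20. Incubations ran 30 min at room temperature, with 10 ug/mL donor/acceptor beads.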
BAZ2B inh: qHTS Assay for Inhibitors of BAZ2B | actives 4.4% (n = 360,000) | AlphaScreen BAZ2B-H3K14Ac peptide displacement | Potency, µM (titrated, usually from 114 µM), without a hit: top-dose activity change, negative = inhibition, actives largely listed as inhibitors; also: % is scaled to controls: 0 for no effect and ±100 for the full control effect; nearly all actives have a fitted effect of over 60% in size
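BAZ2B (50 nM) with biotin-H3(5-23)K14Ac peptide (50 nM) in PBS pH 7.4, 0.01% Tween-20, preformed 30 min, then compound 30 min at room temperature; top concentration 110uM. AlphaScreen streptavidin donor/nickel chelate acceptor beads (10 ug/mL final), 20 min dark, signal read.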
The depositor's hits bear a star; ? = inconclusive; . = not tested or not shown; [ ] = another dose, or the depositor's remark. Calls follow the shape of the dose curve; as a rule, active = well fitted curve in the direction sought with a large enough effect; inconclusive = small, poorly fitted or top-dose-only effect, or another doubt; inactive = no such curve, though single readings can be large; an effect the other way counts as inactive or inconclusive. Potency is read from the fitted curve at half-maximal effect.

SMILES	G9a block	Sfp PPTase inh	JMJD2A Tudor	HP1b chromo inh	BAZ2B inh
C=CC[C@@](C(C)=O)(C(=O)OC)C(NC(=O)OC(C)(C)C)c1ccccc1 (stereo partly specified)	.	-15.2%	.	.	.
O=C(NNC(=S)NC(=O)c1ccccc1)c1ccc(O)cc1	12.6µM*	-4.0%	-17.1%	8.8%	5.6%
Cc1cc(=O)n2nc(N3CCC(C(=O)Nc4ccc(C)c(Cl)c4)CC3)sc2n1	8.5%[59 µM]	.	-8.7%	16.1%	1.3%
CCOC(=O)c1ccccc1NC(=O)c1cn(CC(C)C)c(=O)c2cc(OC)c(OC)cc12	1.5%[59 µM]	.	0.0%	32.2%	3.6%
O=c1cc(CO)oc(C(Nc2ccccn2)c2cccc(F)c2)c1O (stereo unspecified)	1.26µM*	10µM*	20µM*	?	-29.9%
Cc1ccc(C2(O)CN(c3ccccc3)C3=[N+]2CCS3)cc1 (stereo unspecified)	5.6%	5.3%	-28.4%	36.0%	?
COc1ccc(N2CCN(C(=O)c3ccc(S(=O)(=O)N4CCCCCC4)cc3)CC2)cc1	?	.	?	-23.1%	12.5%
Cc1sc2ncn(CC(=O)Nc3ccc(F)cc3Cl)c(=O)c2c1S(=O)(=O)N1CCN(c2ncccn2)CC1	-3.3%[59 µM]	.	8.2%	36.2%	2.8%
O=C(NC(=S)Nc1cccnc1Cl)c1ccco1	56.2µM*	-29.3%	-21.1%	?	-22.2%
Cc1ccc(OCC(=O)NCCCNC(=O)c2ccncc2)cc1	31.6µM*	-0.6%	-17.7%	-3.8%	10.1%
CCN(CC)CC(=O)Nc1ccc(C)cc1C(=O)c1ccccc1	-0.6%[59 µM]	26.5%	-13.8%	9.2%	1.3%
CC1CCN(c2nc(Cl)nc(Nc3ccc([N+](=O)[O-])cc3)n2)CC1	44.7µM*	5.1%	?	-17.1%	?
Cc1ccc(NC2CC(=O)N(c3ccc(C)cc3)C2=O)cc1 (stereo unspecified)	-3.0%	1.9%	8.4%[11.4 µM]	-24.1%	6.3%
S=c1[nH]c(-c2ccccc2)cs1	1.41µM*	79.4µM*	22.4µM*	?	39.8µM*
CC(=O)Nc1ccc(N(C(=O)CNC(=O)c2cccs2)C(C(=O)NC(C)(C)C)c2ccccc2)cc1 (stereo unspecified)	-1.1%[12.7 µM]	7.7%	-14.1%	-7.0%	-3.0%
Nc1nc(-c2ccccc2)[nH]c(=O)c1N=O	?	?	-21.7%	8.2%	79.4µM*
Cc1cc(C)c(C(=O)/C=C/c2ccco2)c(=O)[nH]1	.	8.91µM*	-22.0%	-0.3%	?
Cc1onc(-c2ccccc2)c1C(=O)Nc1sc2c(c1C#N)CCC(C)C2 (stereo unspecified)	?	-2.0%	-20.9%	26.5%	-9.1%
Nc1n[nH]c(N)c1N=Nc1ccc(Cl)cc1	-14.8%[59 µM]	8.9%	35.5µM*	-32.9%	44.7µM*
COc1cccc(NC(=O)CCC2CCN(C(=O)c3cccc(NC(C)=O)c3)CC2)c1	-5.6%	17.9%	0.7%	31.8%	-12.2%
COc1ccccc1CNC(=O)CN1C(=O)COc2ccc(S(=O)(=O)Nc3ccccc3)cc21	-27.2%[59 µM]	.	-6.2%	12.1%	-11.1%
CC1CCN(S(=O)(=O)c2ccc3[nH]cc(C(=O)NCc4ccc(F)cc4)c(=O)c3c2)CC1	-20.8%[59 µM]	.	-32.7%	2.8%	-0.5%
Cc1c(O)ccc(C(=O)CN2CCN(c3ccccc3F)CC2)c1O	?	14.2%	6.6%	42.6%	?
Cn1c(=O)c(C(=O)COC(=O)c2cc(-c3ccco3)nc3ccccc23)c(N)n(Cc2ccccc2)c1=O	8.91µM*	31.6µM*	.	.	44.7µM*
O=C(CSc1nnc(Cn2c(=O)sc3ccccc32)n1-c1ccccc1)Nc1nccs1	35.5µM*	79.4µM*	-16.2%	50.3%	-8.6%
SMILES	G9a block	Sfp PPTase inh	JMJD2A Tudor	HP1b chromo inh	BAZ2B inh
CN1C(=O)N(CC(=O)N2CCN(S(=O)(=O)Cc3ccccc3)CC2)C(=O)C12CCCCC2	56.2µM*	.	-15.1%	15.0%	9.2%
Cc1ccc(CNC(=O)CNS(=O)(=O)c2ccc(Br)s2)cc1	-6.0%[59 µM]	19.9%	2.8%	25.6%	2.8%
C=CCn1c(C)c(/C=C/c2cc[n+](C)cc2)c2ccccc21	44.7µM*	-2.8%	-8.3%	23.9%	3.4%
CCc1cccc(NC(=O)CSc2nnc(-c3cc4occc4n3C)n2-c2ccccc2C)c1	?	.	?	-2.0%	?
COc1cc(/C=C2\C(=O)N(c3ccc(NC(C)=O)cc3)N=C2c2ccccc2)ccc1O	44.7µM*	11.3%	39.8µM*	?	35.5µM*
O=C(NC(=S)Nc1cccc2ncccc12)c1ccccc1	?	20µM*	-21.8%	3.8%	-24.0%
CCOCCCNC(=O)C(c1ccc(Cl)cc1)N(Cc1cccs1)C(=O)c1ccc(NC(C)=O)cc1 (stereo unspecified)	9.1%[59 µM]	.	5.1%	15.5%	0.5%
Cc1ccc(NC(=O)COC(=O)CSC(=S)N2CCOCC2)cc1	-29.2%	20.0%	1.0%	60.4%	-15.0%
C=CC[n+]1c(-c2ccc(OC)c(OC)c2)csc1NNC(=O)Nc1ccccc1	?	-27.6%	?	?	31.6µM*
CC(=O)Nc1sc(NC(=O)c2ccc(Cl)cc2)nc1-c1cccs1	.	0.8%	-5.5%	6.5%	-2.8%
COc1ccc(NS(=O)(=O)c2cccc(C(=O)NNC(=O)NCCCl)c2)cc1	50.1µM*	0.5%	-26.3%	21.5%	-49.7%
O=C(CN1CCN(c2ccccn2)CC1)Nc1cccc(F)c1	3.5%	12.2%	-12.1%	54.7%	3.5%
Cc1cc(Cl)ccc1Nc1nc(NCc2ccco2)nc2nccnc12	.	.	-12.8%	25.6%	.
S=c1[nH]nc(-c2ccc(Cl)cc2Cl)n1-c1ccc2c(c1)OCCO2	2.51µM*	44.7µM*	79.4µM*	?	-29.4%
COC(=O)c1ccc(C(/C=C/[C@@H](C)C(=O)NCCN2CCCC2)NC(=O)OCc2ccccc2)cc1 (stereo partly specified)	.	10.6%	.	.	.
CCCCC(=O)NNC(=S)NC(=O)c1cccc([N+](=O)[O-])c1	.	-80.9%	22.4µM*	?	?
Cc1ccc(-c2nnc3ccc(SC(C)C(=O)O)nn23)cc1 (stereo unspecified)	3.55µM*	?	39.8µM*	?	-29.9%
COc1ccc(C2CC(c3ccccc3)=NN2c2ccc(N)cc2)cc1 (stereo unspecified)	44.7µM*	-11.3%	?	?	39.8µM*
Cc1cccc(Cn2c(=O)n(Cc3ccccc3)c(=O)c3sc4ccccc4c32)c1	1.0%[59 µM]	.	3.8%	23.5%	0.6%
CC(=O)Nc1ccc(NC(=O)c2cc(CN3CCCC3)on2)cc1	8.1%[59 µM]	.	-12.7%	27.8%	-10.3%
Cc1cc(C)c2c(=O)n(CC(=O)N3CCC(N4CCCCC4)CC3)sc2n1	1µM*	8.91µM*	3.16µM*	3.55µM*	2.7%
O=C(NNc1nc2c(F)cccc2s1)c1cc(=O)c2ccccc2o1	35.5µM*	-15.4%	-31.9%	18.6%	-38.1%
C=CCn1c(-c2c(C)nc3cc(C)ccn23)n[nH]c1=S	10µM*	1.78µM*	10µM*	25.6%	-4.2%
